Test [1] in a line: stimulators of insulin release from INS-1E, primary screen, cell-based, 5 mM glucose, NPC library (AID 1117329;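 active means compound raises insulin release from rat beta cells at 5 mM glucose, no numeric limit stated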). The conditions noted are these: rat INS-1E insulin secretion, at 10 µM, active compounds read high.
Test [2] can be described thus: growth inhibition of GSK3B-pretreated HCT116 cells – cell-based, CellTiter-Glo, 0.2 to 20 µM (AID 1117336;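 active means compounds lowering colon cancer cell viability after pretreatment blocking the GSK3B kinase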). As to conditions: HCT116 viability after GSK3B inhibitor, at 20 µM, active compounds read high. For orientation: In ATP-based viability assays light output follows the ATP content of the culture.
A short description of test [3]: inhibition of endothelial tube formation, primary screen, imaging, VEGF stimulated, CD31 staining, tube area, NPC library (AID 1117340;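 active means compound that reduces growth-factor-driven endothelial tube area in a mixed cell culture, no cutoff stated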). The conditions noted are these: VEGF-stimulated ADSC/ECFC co-culture, at 10 µM, active compounds read high.
The nature of test [4]: GLP1 release stimulators, primary, NCI-H716, NPC library (AID 1117341;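 active means compound raises GLP1 secretion from the human gut endocrine cells, with no numeric limit stated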). The conditions noted are these: NCI-H716 cells, at 10 µM, active compounds read high.
A short description of test [5]: HCT116 colon cancer cell growth inhibition, primary screen, CellTiter-Glo luminescence, NPC library (AID 1117342;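 active means compounds that lower survival of HCT116 colon cancer cells in the luminescence readout, no numeric limit stated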). The conditions noted are these: at 20 µM (top of the series).
Test [6] in a line: reduced SW480 viability measured with CellTiter-Glo, NPC library, primary (AID 1117343). As to conditions: CellTiter-Glo luminescence; at 20 µM (top of the series).
The nature of test [7]: NPC library primary testing for decreased DLD-1 cell viability via CellTiter-Glo (AID 1117346;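 active means compounds that lower survival of DLD-1 colon cancer cells in the luminescence readout, no cutoff given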). As to conditions: DLD-1 viability, CellTiter-Glo luminescence; at 20 µM (top of the series).
Test [8] addresses 6-phosphogluconate dehydrogenase, decarboxylating (Homo sapiens) (UniProt P52209). The test is described as follows: inhibition of human phosphogluconate dehydrogenase – biochemical, recombinant enzyme, NADPH absorbance, primary screen (AID 1159550;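 active means at least 20% inhibition of 6-phosphogluconate dehydrogenase activity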). The conditions noted are these: recombinant 6PGD, NADPH absorbance 341 nm; at 10 µM; active compounds read high.

Values without a mark were called inactive. Calls of active or inactive are those of the source.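 How the source made its calls, unless noted: active means compounds that lower viability of the colon cancer cells in the luminescence readout, with no numeric limit stated; inactive means the rest.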

Usually inhibition stands for the change of the read-out against control, counted positive when it falls.

6-phosphogluconate dehydrogenase, decarboxylating (Homo sapiens), sequence (P52209 whole entry, looked up): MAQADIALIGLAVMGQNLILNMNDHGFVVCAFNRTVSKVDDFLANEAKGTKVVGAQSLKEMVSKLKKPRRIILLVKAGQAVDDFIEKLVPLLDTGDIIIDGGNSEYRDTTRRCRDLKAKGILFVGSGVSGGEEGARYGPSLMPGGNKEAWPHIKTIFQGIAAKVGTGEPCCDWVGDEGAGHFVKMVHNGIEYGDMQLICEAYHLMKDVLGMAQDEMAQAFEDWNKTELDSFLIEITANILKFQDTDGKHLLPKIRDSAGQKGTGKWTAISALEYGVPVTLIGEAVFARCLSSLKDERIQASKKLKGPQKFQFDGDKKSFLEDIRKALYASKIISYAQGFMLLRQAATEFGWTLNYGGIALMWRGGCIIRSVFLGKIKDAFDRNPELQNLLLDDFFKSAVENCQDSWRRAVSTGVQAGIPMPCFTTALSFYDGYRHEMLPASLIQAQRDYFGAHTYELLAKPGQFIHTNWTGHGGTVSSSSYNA

Consider `Nc1ccc(S(=O)(=O)Nc2ccnn2-c2ccccc2)cc1`, for which the insulin secretion stimulation in test [1] is -1.3%. Moreover, the viability decrease in test [2] was -8.8%. Further, the tube area decrease in test [3] was -4.8%. Moreover, in test [4], the GLP1 secretion stimulation is 3.3%. Moreover, the inhibition of viability in test [5] is -9.2%. Further, the values for the viability decrease (inhibition) in test [6] and in test [7] were 6.4% and -3.95%, respectively. Besides, the inhibition in test [8] was -9.54%.
Turning to `CC1(C)O[C@H]2CC(=O)OC[C@]23[C@H]2CC[C@@]4(C)[C@H](c5ccoc5)OC(=O)[C@H]5O[C@]54[C@]2(C)C(=O)C[C@@H]13`, the insulin secretion stimulation in test [1] is 0.05%. The viability decrease in test [2] is 2.7%. Besides, in test [3], the tube area decrease is 16.3%. Also, the GLP1 secretion stimulation in test [4] was 2%. The inhibition of viability in test [5] is -6.9%. For the same molecule, the viability decrease (inhibition) in test [6] was -12.1%; in test [7], -9.6%. In test [8], the inhibition was 5.47%.
With `CCN(CC)CCOc1ccc(/C(=C(\Cl)c2ccccc2)c2ccccc2)cc1`, the insulin secretion stimulation in test [1] was 3.6%. Further, the viability decrease in test [2] was 102% (active). In test [3], the tube area decrease was 110% (active). Further, in test [4], the GLP1 secretion stimulation is 22.8% (active). In test [5], the inhibition of viability was 102% (active). Besides, the viability decrease (inhibition) in test [6] was 124% (active); in test [7], 103% (active). In test [8], the inhibition was -19.7%.
Turning to `CN1CCOC(c2ccccc2)c2ccccc2C1` (centres undefined), the insulin secretion stimulation in test [1] was 1.8%. For the same molecule, the viability decrease in test [2] was -52.9%. The tube area decrease in test [3] was 0.9%. Also, the GLP1 secretion stimulation in test [4] was 4%. Further, the inhibition of viability in test [5] was 12.4%. The viability decrease (inhibition) in test [6] is 40.1%; in test [7] it was -7.2%. The inhibition in test [8] was 5.09%.
Regarding `CC(=O)OCC(=O)[C@@]1(O)[C@H](C)C[C@H]2[C@@H]3CCC4=CC(=O)C=C[C@]4(C)[C@@]3(F)[C@@H](O)C[C@@]21C`, the insulin secretion stimulation in test [1] is 0.55%. For the same molecule, in test [2], the viability decrease was 10.3%. Further, in test [3], the tube area decrease was -13.1%. Also, the GLP1 secretion stimulation in test [4] was 4%. The inhibition of viability in test [5] was 7.2%. The viability decrease (inhibition) in test [6] is 32.2%; in test [7], -4.9%. In addition, in test [8], the inhibition was -7.66%.
Regarding `OC(CCN1CCCCC1)(c1ccccc1)c1ccccc1`, the insulin secretion stimulation in test [1] was 60.4% (active). For the same molecule, the viability decrease in test [2] was 12.2%. In addition, in test [3], the tube area decrease is 1.5%. Further, the GLP1 secretion stimulation in test [4] was 3.3%. For the same molecule, the inhibition of viability in test [5] was 23.9%. Moreover, the viability decrease (inhibition) was 27% in test [6] and 2.1% in test [7]. In addition, the inhibition in test [8] is 12.5%.
With `CC(=O)NO`, in test [1], the insulin secretion stimulation is 5.1%. The viability decrease in test [2] is 30.9%. Moreover, the tube area decrease in test [3] was 11.1%. Besides, in test [4], the GLP1 secretion stimulation is 10.8% (active). In test [5], the inhibition of viability was 10.6%. Further, the viability decrease (inhibition) in test [6] was 69.2% (active); in test [7] it was 56% (active). In addition, the inhibition in test [8] is -9.51%.
Regarding `CN1CCC(OC(c2ccccc2)c2ccccc2)CC1`, in test [1], the insulin secretion stimulation was 6.2%. Further, the viability decrease in test [2] is -31.3%. Moreover, the tube area decrease in test [3] is 13.8%. For the same molecule, the GLP1 secretion stimulation in test [4] is 4.2%. For the same molecule, the inhibition of viability in test [5] was 35.4%. In addition, the results for the viability decrease (inhibition) in test [6] and in test [7] were 37.7% and -6.7%, respectively. Also, the inhibition in test [8] is 10.6%.
With `COC(=O)Nc1nc2ccc(C(=O)c3cccs3)cc2[nH]1`, in test [1], the insulin secretion stimulation is -0.3%. Also, the viability decrease in test [2] is 69.2% (active). The tube area decrease in test [3] was 105% (active). In test [4], the GLP1 secretion stimulation was -3.1%. The inhibition of viability in test [5] is 60.8% (active). Besides, the viability decrease (inhibition) in test [6] is 22.9%; in test [7], 58.6% (active). Moreover, the inhibition in test [8] is -7.55%.
In the case of `CO[C@@]12[C@H](COC(N)=O)C3=C(C(=O)C(C)=C(N)C3=O)N1C[C@@H]1N[C@@H]12`, the insulin secretion stimulation in test [1] was 0.2%. Also, the viability decrease in test [2] is 106% (active). In addition, in test [3], the tube area decrease was 108% (active). In addition, the GLP1 secretion stimulation in test [4] was 1.2%. Besides, the inhibition of viability in test [5] was 105% (active). Also, the viability decrease (inhibition) in test [6] was 124% (active); in test [7], 95.8% (active). Further, the inhibition in test [8] is -2.77%.
As to `COc1ccc(CCN2CCC(Nc3nc4ccccc4n3Cc3ccc(F)cc3)CC2)cc1`, the insulin secretion stimulation in test [1] was 5.85%. Besides, the viability decrease in test [2] is 108% (active). For the same molecule, the tube area decrease in test [3] was 98.1% (active). In addition, the GLP1 secretion stimulation in test [4] is 14%. For the same molecule, in test [5], the inhibition of viability was 112% (active). The values for the viability decrease (inhibition) in test [6] and in test [7] were 129% (active) and 100% (active), respectively. Moreover, the inhibition in test [8] is 14.2%.
Regarding `CC(CN(C)C)CN1c2ccccc2CCc2ccccc21` (centres undefined), the insulin secretion stimulation in test [1] is 2.4%. For the same molecule, in test [2], the viability decrease is -139%. Further, the tube area decrease in test [3] was 13.4%. Moreover, the GLP1 secretion stimulation in test [4] is 4.5%. In addition, the inhibition of viability in test [5] is 55.4% (active). Besides, the viability decrease (inhibition) in test [6] is 136% (active); in test [7] it was 1.5%. Further, the inhibition in test [8] is 13.6%.
Take `C[C@]12CC[C@@H]3c4ccc(O)cc4CC[C@H]3[C@@H]1CCC2=O`: the insulin secretion stimulation in test [1] was -1.5%. In test [2], the viability decrease is -6%. In test [3], the tube area decrease is 21.8%. Also, in test [4], the GLP1 secretion stimulation was -1.2%. Besides, the inhibition of viability in test [5] is -35.2%. For the same molecule, the viability decrease (inhibition) in test [6] was 32.8%; in test [7], -3.45%. For the same molecule, the inhibition in test [8] was -17.4%.

(Values after PubChem BioAssay.)
